Rows were chosen to be rich in hits. Some 3.2% of all compounds tested hit in one or more screens of this group.
MsrA inh: bovine MsrA inhibition | purified bovine MsrA, absorbance read-out | inhibition, % at 15.5 µM | actives 0.75% (n = 360,000) | AID 651718; in the data active = inhibition above about 4.5%;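 also: 0% = vehicle wells with enzyme and 100% = reference inhibitor wells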
bovine MsrA act: bovine methionine sulfoxide reductase A activation | purified bovine MsrA, absorbance read-out | activation, % at 10.6 µM | actives 0.3% (n = 360,000) | AID 602163; in the data active = activation above about 7.5%;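 also: 0% = vehicle and 100% = reference activator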
PG9 Ab binder: binds the HIV-1 gp120 antibody PG9; inhibition, % at 6.7 µM; actives 0.43% (n = 360,000); AID 624416; TR-FRET gp120-PG9 antibody binding; in the data active = inhibition above about 8.5%
HGIII-sPLA2 inh: Inhibits HGIII-sPLA2 liposome hydrolysis, primary screen; QFRET BODIPY PC-A2 liposome hydrolysis, fluorescence; inhibition, % at 12.2 µM; Q9NZ20; actives 0.56% (n = 370,000);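 active = inhibition above mean plus 3 SD of compounds lying within the high and low control bounds, cut at about 19% in these data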;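 also: 0% = median of test compound wells and 100% = no enzyme DMSO wells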
Target sequence (Q9NZ20 whole entry, looked up): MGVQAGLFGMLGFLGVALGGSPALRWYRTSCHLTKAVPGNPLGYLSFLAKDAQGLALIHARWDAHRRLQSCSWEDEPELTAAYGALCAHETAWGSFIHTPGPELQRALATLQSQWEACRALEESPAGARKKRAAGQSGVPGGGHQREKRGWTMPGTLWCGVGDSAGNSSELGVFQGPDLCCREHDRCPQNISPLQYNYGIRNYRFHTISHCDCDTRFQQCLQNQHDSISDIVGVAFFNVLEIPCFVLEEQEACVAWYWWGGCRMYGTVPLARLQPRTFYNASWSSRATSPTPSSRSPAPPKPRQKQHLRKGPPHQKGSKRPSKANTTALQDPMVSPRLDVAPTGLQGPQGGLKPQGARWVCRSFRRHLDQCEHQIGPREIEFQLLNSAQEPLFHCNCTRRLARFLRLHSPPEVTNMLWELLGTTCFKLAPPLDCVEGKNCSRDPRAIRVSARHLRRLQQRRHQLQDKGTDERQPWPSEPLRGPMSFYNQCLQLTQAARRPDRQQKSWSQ
rCAG RNA binder: molecules binding r(CAG) RNA repeats | inhibition, % at 3 µM | actives 1.3% (n = 370,000) | r(CAG) RNA repeat, TO-PRO-1 dye displacement fluorescence;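 active = inhibition above the plate cutoff, the mean of all test compounds on that plate plus 3 SD, cut at about 35% in these data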;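 also: 0% = DMSO alone and 100% = 100 µM mitoxantrone as full dye displacement; higher means more dye released from RNA so lower well fluorescence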
rCAG binder conf: r(CAG) RNA repeat binding, confirmation; actives 70% (n = 4,300); shares compounds with rCAG RNA binder; inhibition, % at 3 µM; TO-PRO-1 dye displacement fluorescence;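 active = inhibition above a per-plate cutoff, the mean inhibition of sample wells plus 3 SD, cut at about 35% in these data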;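 also: loss of TO-PRO-1 fluorescence as compound displaces dye from 1x1 AA loop RNA; 0% = DMSO only wells and 100% = 100 µM mitoxantrone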
dCAG dye counter: disrupts DNA CAG TO-PRO-1 complex, flagging rCAG hits. AID 652068. d(CAG) DNA oligo TO-PRO-1 dye displacement, fluorescence. inhibition, % at 3 µM. actives 94% (n = 4,300). shares compounds with rCAG RNA binder;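 active = inhibition above its plate's cutoff, the mean test-well inhibition plus 3 SD, cut at about 4.8% in these data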;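 also: 0% = DNA dye mix with DMSO and 100% = 100 µM mitoxantrone; hits displace the dye from DNA and so lower well fluorescence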
DNA CAG DR: counter-screen for rCAG binders: inhibitors of DNA CAG TO-PRO-1 complex; shares compounds with rCAG RNA binder; DNA CAG/GTC duplex TO-PRO-1 dye displacement fluorescence; IC50, µM; actives 20% (n = 250); AID 686960; in the data active = IC50 below about 10 µM
* hit, by the source's call; i = inactive; . = not tested or not shown.

SMILES	MsrA inh	bovine MsrA act	PG9 Ab binder	HGIII-sPLA2 inh	rCAG RNA binder	rCAG binder conf	dCAG dye counter	others
O=C(Nc1ccc(S(=O)(=O)Nc2nccs2)cc1)C1CC(=O)N(c2ccc(Cl)cc2)C1 (stereo not given)	0	-2	-2	-40	54*	41*	15*
COc1ccccc1-n1c(SCC(=O)Nc2cccc3ccccc23)nc(O)cc1=O	0	0	0	-6	48*	20	9.0*
CC1CCc2nc3ccc(S(=O)(=O)N4CCC(C(=O)NC(C)c5ccccc5)CC4)cc3c(C(=O)O)c2C1 (stereo not given)	0	-3	-2	-6	38*	45*	14*
CCc1ccc(CNC(=O)CCCn2c(=O)c3cccn3c3cccnc32)cc1	1	-5	2	-1	-2	.	.
COc1ccccc1/C=C/C(=O)Nc1ccc(S(=O)(=O)Nc2cc(C)on2)cc1	4	-7	-3	-32	53*	48*	12*
CC(C)(C)OC(=O)NCc1cc2c(cc1/C=C/S(=O)(=O)NCc1ccc(F)cc1)OCO2	.	.	.	9	2	.	.
CCCCN1CN2Cc3cc(F)ccc3C2CS1(=O)=O (stereo not given)	.	.	.	2	3	.	.
CN1C2=N[C@@H](c3ccccc3)CC(=O)N2/C(=C\c2ccccc2)[C@H]1c1ccccc1	.	.	.	-4	.	.	.
Cc1ccc2nc(N3C(=O)C(O)=C(C(=O)c4ccc(C)o4)C3c3cccc(O)c3)sc2c1 (stereo not given)	1	-3	0	-20	70*	69*	33*
CCCNC(=O)C[C@H]1CC[C@H]2[C@@H](COc3ccc(NC(=O)Nc4ccccc4)cc3C(=O)N2C)O1	.	.	.	-7	5	.	.
NC(=S)NN=C1c2cc(S(=O)(=O)N3CCOCC3)ccc2-c2ccc(S(=O)(=O)N3CCOCC3)cc21	3	-2	-2	-11	35*	46*	20*
NCc1csc(NC(=O)Nc2cccc(C(F)(F)F)c2)n1	1	-1	0	10	53*	51*	11*	DNA CAG DR=>30
Cc1ccc(S(=O)(=O)Nc2nc3ccc(S(=O)(=O)N4CCCC4)cc3s2)cc1	-1	-3	-2	-54	71*	74*	38*
O/N=C/c1cc(Br)ccc1OCc1ccc(F)cc1	-2	-2	-2	-13	4	.	.
CC(/C=C1\SC(=S)N(NS(=O)(=O)c2ccccc2)C1=O)=C\c1ccccc1	1	-1	-2	-14	74*	87*	54*
Nc1ccc2nc(-c3ccc(Cl)cc3)[nH]c2c1	2	-1	1	7	8	.	.
CCOC(=O)c1ccc(S(=O)(=O)Nc2cc(S(=O)(=O)Nc3ccc(OC)cc3)ccc2O)cc1	-1	-2	1	-43	62*	52*	22*
S=c1[nH]nc(Nc2ccc(Cl)cc2)s1	0	3	0	14	-1	.	.
O=C(COc1cccc(C(F)(F)F)c1)Nc1cccc(S(=O)(=O)NC2=NCCCCC2)c1	0	-1	0	-14	0	.	.
O=S(=O)(NC1=NCCCCC1)c1ccc2sc(NS(=O)(=O)c3ccc4ccccc4c3)nc2c1	3	-3	0	-39	56*	63*	28*
CCOc1ccc2sc(NS(=O)(=O)c3ccc(OC)c(OC)c3)nc2c1	0	-8	-3	-18	52*	26	5.9*
COC(=O)C[C@@H]1CC[C@@H]2[C@H](COc3ccc(NC(=O)Nc4c(C)noc4C)cc3C(=O)N2C)O1	.	.	.	1	3	.	.
O=[N+]([O-])c1ccc(O)c(/C=N/Nc2ccccn2)c1	4	-10	-4	4	2	.	.
O=C(CSc1ccc(Br)c2cccc(Cl)c12)Nc1ccc(S(=O)(=O)Nc2nccs2)cc1	2	-11	-3	-49	77*	75*	43*
Cc1ccc(NC(=O)CSc2nnc(-c3cc(-c4ccc(Cl)cc4)n[nH]3)n2N)cc1	.	.	.	11	6	.	.
SMILES	MsrA inh	bovine MsrA act	PG9 Ab binder	HGIII-sPLA2 inh	rCAG RNA binder	rCAG binder conf	dCAG dye counter	others
COc1cc2ccccc2cc1C(=O)NC(=S)Nc1cccc(C(=O)O)c1	1	-2	0	-4	39*	69*	34*
Cc1cc(C(=O)N/N=C/c2cc(Br)cc([N+](=O)[O-])c2O)c2ccccc2n1	1	-9	-1	-5	49*	58*	20*
COC(=O)C1CN(Cc2ccccc2)CCS(=O)(=O)N1Cc1cn(Cc2ccccc2)nn1 (stereo not given)	.	.	.	-6	-2	.	.
CCN(CC)S(=O)(=O)c1cccc(-c2n[nH]c(=S)n2/N=C/c2ccc(OC(F)F)cc2)c1	0	-5	0	-22	78*	64*	22*
CCCCOc1ccc(/C=C(\C(=O)O)c2ccc(S(=O)(=O)N3CCCC3)s2)cc1	1	-2	-1	-51	67*	66*	28*
COC(=O)[C@]1(CNC(=O)NCCc2ccc(OC)c(OC)c2)CC(=O)N(C)[C@@H]1c1ccccc1	.	.	.	3	-2	.	.
O=C(O)c1cc([N+](=O)[O-])ccc1NCCCc1ccccc1	1	-3	0	-37	37*	31	6.5*
Cc1cc(OCC(=O)NNC(=S)NC(=O)c2ccc(Br)o2)ccc1Cl	2	6	-1	16	45*	69*	22*	DNA CAG DR=i
Cc1nc(NCCc2ccc(S(N)(=O)=O)cc2)c2c(C)c(C)sc2n1	-1	5	0	-3	4	.	.
CCCc1nc2nc(C)c(NS(=O)(=O)c3ccc(F)cc3)c(=O)n2[nH]1	-1	-2	-1	-1	2	.	.
COc1ccccc1-n1c(C)c(C(=O)O)c2cc(OC)c3ccccc3c21	0	-2	-1	-21	41*	26	5.6*
CCOC(=O)C1Nc2ccc(OC(F)(F)F)cc2C2C=CCC12 (stereo not given)	1	-11	-4	-3	40*	17	6.1*
COC(=O)C1CCN(C(=O)CCn2nnc(-c3cccs3)n2)CC1	.	.	.	10	-3	.	.
Cc1nc(NC2CCCC2)c2nnn(Cc3ccccc3)c2n1	.	.	.	4	1	.	.
Cc1cccc(S(=O)(=O)Nc2nc3ccccc3nc2Nc2cccc(C(=O)O)c2)c1	3	-2	8	-10	53*	57*	20*
COC(=O)[C@]12C[C@H](CC(=O)NCc3ccc(OC)c(OC)c3)C(=O)N(Cc3cccc4ccccc34)C1=C[C@H](COCc1ccccc1)O[C@@H]2C	.	.	.	-11	14	.	.
CCc1nnc(NS(=O)(=O)c2ccc(NC(=S)NC(=O)/C=C/c3ccccc3)cc2)s1	2	0	0	-98	87*	85*	50*

Compound activity: PubChem BioAssay, The Scripps Research Institute Molecular Screening Center
